Rows were chosen to be rich in hits. Some 9.8% of all compounds tested hit in one or more screens of this group.
HTT ATP protect – qHTS Multiplex Assay to Identify Dual Action Probes in a Cell Model of Huntington: Cytoprotection (ATP); AID 1471, 2008; Potency, µM (doses to about 56.4 µM), for inactives: cytoprotection (ATP increase), most hits filed as activators; PC12 HTT-Q103 induced, cytoprotection, ATP luminescence, 40 h; 230,000 tested, 0.14% active; active means well fitted curve in the direction sought with a large enough effect; inconclusive means small, poorly fitted or top-dose-only effect, or another doubt; inactive means no such curve, though single readings can be large; an effect the other way counts as inactive or inconclusive; further: potency means the concentration at half of the fitted maximal effect; % of control where 0% means no effect; nearly all actives have a fitted effect of over 45% in size
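PC12 cells with ecdysone-inducible HTT exon 1 Q103-GFP, induced with 100 nM tebufenozide and co-treated with library compounds in a dose series (1536-well, 1500 cells/well). Cytoprotection read as ATP content by ATPlite luminescence.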
ALDH1A1 block – qHTS Assay for Inhibitors of Aldehyde Dehydrogenase 1 (ALDH1A1). Aldehyde dehydrogenase 1A1 (Homo sapiens), P00352. AID 1030, 2008. Potency, µM (doses to about 75.3 µM), without a hit: top-dose activity, negative = inhibition, usual class: inhibitors. 220,000 tested, 7.3% active. Purified ALDH1A1, NADH fluorescence, propionaldehyde substrate;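 further: potency means the concentration at half of the fitted maximal effect; plate controls were no enzyme wells and a reference inhibitor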
JMJD2E inh – qHTS Assay for Inhibitors of Human Jumonji Domain Containing 2E (JMJD2E); Lysine-specific demethylase 4E (Homo sapiens), B2RXH2; JMJD2E catalytic domain, FDH-coupled NADH fluorescence (FDH is formaldehyde dehydrogenase); Potency, µM (series often up to 57.1 µM), without a hit: at the highest dose activity change, negative = inhibition, usual class: inhibitors; 230,000 tested, 1.6% active;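 further: potency means the concentration at half of the fitted maximal effect; 0% = wells with enzyme and -100% = buffer wells without enzyme; nearly all actives have a fitted effect of over 50% in size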
Target sequence (B2RXH2 1-337 limits assumed): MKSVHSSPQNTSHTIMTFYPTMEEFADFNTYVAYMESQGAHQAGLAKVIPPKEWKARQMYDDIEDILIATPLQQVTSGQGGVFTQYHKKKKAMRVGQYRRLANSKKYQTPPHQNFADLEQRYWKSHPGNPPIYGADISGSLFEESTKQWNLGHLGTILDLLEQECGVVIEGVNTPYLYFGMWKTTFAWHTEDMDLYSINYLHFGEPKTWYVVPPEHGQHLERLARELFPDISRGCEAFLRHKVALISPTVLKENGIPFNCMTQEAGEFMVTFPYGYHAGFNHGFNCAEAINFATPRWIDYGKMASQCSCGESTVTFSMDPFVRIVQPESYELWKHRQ
HPGD inh – qHTS Assay for Inhibitors of HPGD (15-Hydroxyprostaglandin Dehydrogenase); 15-hydroxyprostaglandin dehydrogenase [NAD(+)] (Homo sapiens), P15428; purified HPGD, NADH fluorescence kinetic, PGE2 substrate; Potency, µM, inactives show at the highest dose activity change, negative = inhibition, actives largely listed as inhibitors; 150,000 tested, 4.3% active; AID 894, 2007; further: potency means the concentration at half of the fitted maximal effect; on the % scale 0 is the no-effect control and ±100 the full control effect
Target sequence (P15428 whole entry, looked up): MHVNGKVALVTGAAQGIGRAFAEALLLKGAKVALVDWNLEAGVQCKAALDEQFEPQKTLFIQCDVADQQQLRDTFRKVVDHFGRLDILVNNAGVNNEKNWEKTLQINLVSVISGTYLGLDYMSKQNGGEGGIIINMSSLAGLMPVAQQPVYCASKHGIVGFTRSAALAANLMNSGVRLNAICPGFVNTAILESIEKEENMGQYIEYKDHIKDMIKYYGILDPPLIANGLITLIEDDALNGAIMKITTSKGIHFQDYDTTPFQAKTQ
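NADH formation kinetics: reaction with 30 uM PGE2 and 1 mM NAD+ (final), 20 nM enzyme, Tris-HCl pH 8 with Tween 20, after 15 min compound preincubation at room temperature. Fluorescence change, last versus first of five reads.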
HTT aggregate – qHTS Multiplex Assay to Identify Dual Action Probes in a Cell Model of Huntington: Aggregate Formation (GFP). PC12 HttQ103-GFP aggregates, Acumen cytometry, 40 h. Potency, µM (titrated, usually from 46.1 µM), for the others: at the top dose activity change, negative = inhibition, usual class: inhibitors. 220,000 tested, 1.1% active; active means well fitted curve in the direction sought with a large enough effect; inconclusive means small, poorly fitted or top-dose-only effect, or another doubt; inactive means no such curve, though single readings can be large; an effect the other way counts as inactive or inconclusive; further: potency means the concentration at half of the fitted maximal effect; on the % scale 0 is the no-effect control and ±100 the full control effect; nearly all actives have a fitted effect of over 60% in size
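Inducible Q103 Huntingtin exon 1–GFP PC12 line, 1500 cells/well in phenol red free DMEM with 5% equine and 5% calf serum. Tebufenozide 100 nM induced expression; compounds titrated; aggregates quantified by cytometry.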
CBFb RUNX1 block – qHTS Assay for Compounds Blocking the Interaction Between CBF-beta and RUNX1 for the Treatment of Acute Myeloid Leukemia. Potency, µM (top dose mostly 59.8 µM), for the others: at the top dose activity, negative = inhibition, usual class: inhibitors. 230,000 tested, under 10 active. Runt-related transcription factor 1 (Homo sapiens) + Core-binding factor subunit beta …. AID 1477, 2009. AlphaScreen CBFb-His/RUNX1-biotin binding, biochemical; active means well fitted curve in the direction sought with a large enough effect; inconclusive means small, poorly fitted or top-dose-only effect, or another doubt; inactive means no such curve, though single readings can be large; an effect the other way counts as inactive or inconclusive; further: % of control where 0% means no effect
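Inhibition was taken as any reduction in AlphaScreen signal from the CBF-beta–RUNX1 pair (His and biotin tags, 30 nM each), measured after compound (15 min) and bead (90 min) incubations at room temperature.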
Starred values were filed as active, the others as inactive; ? = inconclusive; nt = no result shown; ! = not active in a repeat; [ ] = another dose, or the depositor's remark. Unless noted, the call rests on the fitted dose curve; in most records, active means well fitted inhibition curve with a large enough effect (not every such curve was filed as active); inconclusive means small, poorly fitted or top-dose-only effect, or another doubt; inactive means no such curve, though single readings can be large or run the other way.

SMILES	HTT ATP protect	ALDH1A1 block	JMJD2E inh	HPGD inh	HTT aggregate	CBFb RUNX1 block
CC[C@@H]1/C=C/C=C/C[C@H](C)[C@@H](O)[C@](C)(O)C(=O)[C@H](C)[C@@H](O)[C@H](C)C(=O)[C@H](C)[C@@H](O)[C@H](C)/C=C/C(=O)O[C@H]2[C@@H](C)[C@@H](CC1)O[C@@]1(CC[C@@H](C)[C@@H](C[C@H](C)O)O1)[C@@H]2C	-6.8%	?	nt	nt	nt	?
CN[C@@H](CC(C)C)C(=O)N[C@@H]1C(=O)N[C@H](CC(N)=O)C(=O)N[C@@H]2C(=O)N[C@H]3C(=O)N[C@H](C(=O)N[C@H](C(=O)O)c4cc(O)cc(O)c4-c4cc3ccc4O)[C@H](O)c3ccc(c(Cl)c3)Oc3cc2cc(c3O[C@H]2O[C@@H](CO)[C@@H](O)[C@@H](O)[C@@H]2O[C@@H]2C[C@](C)(N)[C@H](O)[C@H](C)O2)Oc2ccc(cc2Cl)[C@@H]1O	-7.8%[40.3 µM]	0.1%[20.9 µM]	3.4%[25.5 µM]	-6.8%	19.7%	-7.3%[21.7 µM]
O=C(N/N=C/c1c(O)n(CCc2ccccc2)c(=O)[nH]c1=O)c1ccncc1	17.3%[10 µM]	?	28.2µM*	-18.8%	-1.0%	nt
COc1cc(OC)c(OC)cc1/C=C1/C(=O)NC(=O)N(Cc2ccccc2)C1=O	-14.7%[10 µM]	5.1%	?	nt	-8.2%[9.22 µM]	7.4%
CC(=O)c1ccc2c(c1)C1C(Cl)C(Sc3ccccc3[N+](=O)[O-])CC1C(C(=O)O)N2 (configuration not stated)	-4.8%[10 µM]	1.78µM*	?	?	2.5%	?
CC1Cc2ccccc2N1C(=O)COC(=O)c1ccc(Cl)nc1 (configuration not stated)	6.9%	?	14.1%	nt	12.2%	-9.2%
CCCCCCCCCCCCCC(=O)O[C@H]1[C@@H](C)[C@@]2(O)[C@@H](C=C(CO)C[C@]3(O)C(=O)C(C)=C[C@@H]23)C2C(C)(C)[C@]21OC(C)=O (some centres not stated)	11.9%[1.9 µM]	nt	nt	nt	nt	nt
c1csc(CN2CC[C@@]3(CCCNC3)C2)n1	?	22.4µM*	nt	-13.0%	nt	nt
C[C@@H]1CC([C@H](O)CC2CC(=O)NC(=O)C2)C(=O)[C@@H](C)C1 (some centres not stated)	nt	-6.3%	nt	nt	nt	17.8%
O=Cc1ccc(Cl)cc1Cl	-2.6%	-14.2%	nt	-6.9%	nt	8.5%[21.7 µM]
C[C@H]1OC[C@@H](C[N+](C)(C)C)O1	-7.2%[1.9 µM]	-10.8%	25.1µM*!	1.4%	?	8.4%
COc1cc2c(c(OC)c1OC)-c1ccc(O)c(=O)cc1[C@H](N)CC2	-7.9%[40.3 µM]	3.5%[20.9 µM]	7.94µM*	-13.2%	nt	1.3%[21.7 µM]
Cc1cccc2c1=NC(=O)/C(=C/c1c(O)[nH]c(=O)[nH]c1=O)C=2	5.6%[10 µM]	0.501µM*	?	?	-16.3%	2.7%
Oc1ccc(Cl)cc1Cc1cc(Cl)ccc1O	-28.2%	11.9%	-4.4%	14.1µM*!	?	-0.2%
O=C(Oc1ccccc1)N1CCC2(CCN(Cc3nccs3)CC2)CC1	-18.5%	-10.1%	nt	-1.5%	nt	nt
CCOC(=O)C(O)(c1ccc(NC(=S)NC(=O)c2ccc(Cl)cc2Cl)cc1)C(F)(F)F (configuration not stated)	5.2%[10 µM]	8.91µM*	-9.2%	-21.5%	12.7%	?
O=C(c1ccc(CNS(=O)(=O)c2ccc(Br)cc2)cc1)N1CCC2(CC1)OCCO2	nt	2.0%	1.6%	-17.4%	6.2%	-24.8%
Cc1cccc(CS(=O)(=O)Cc2ccc(C(=O)N3CCC4(CC3)OCCO4)o2)c1	0.5%	25.1µM*	-0.9%	-3.2%	11.5%	3.1%
O=C(CN1CCCCC1)NCC(=O)Nc1ccc(Br)cc1C(=O)c1ccccc1	0.4%	9.7%	2.9%	28.2µM*	-0.3%	-1.7%
O=C(O)CCCCC1SCC2NC(=O)NC21 (configuration not stated)	12.6µM*!	-1.6%	-2.2%	-7.6%	13.6%[9.22 µM]	1.78µM*
Clc1ccc(C(Cl)(Cl)Cl)cc1Cl	-11.2%	0.4%	nt	0.9%	nt	2.3%[21.7 µM]
CCCCOc1nc2ccccc2c(=O)n1-c1ccccc1	5.7%[10 µM]	14.1µM*	4.1%	-13.0%	1.1%	-1.9%
COc1ccc(Cn2c(O)c(/C=N/NC(=O)c3ccccc3O)c(=O)[nH]c2=O)cc1	6.1%[1.9 µM]	?	2.1%	?	-3.9%	1.7%
CCC(=O)c1cc(F)c(N2CCN(CC)CC2)cc1C	5.3%	20µM*	6.1%	-8.5%	-1.0%[9.22 µM]	-2.0%

High-throughput results: PubChem BioAssay, National Center for Advancing Translational Sciences (NCATS)
